Rows were chosen to be rich in hits. Some 1.2% of all compounds tested hit in one or more screens of this group.
RGS8-Gao reg = human RGS8-Galphao interaction regulation. P09471. multiplexed bead flow cytometry, RGS8-Galphao binding; actives lie on both sides. response (percent of control binding), % at 10 µM. 220,000 tested, 0.34% active. AID 1423; in the data active = response below about 60% or above about 140%; inactive = in between;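 note: Galphao activated as the GDP aluminium fluoride complex binding bead-coupled RGS8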
Target sequence (P09471 whole entry, looked up): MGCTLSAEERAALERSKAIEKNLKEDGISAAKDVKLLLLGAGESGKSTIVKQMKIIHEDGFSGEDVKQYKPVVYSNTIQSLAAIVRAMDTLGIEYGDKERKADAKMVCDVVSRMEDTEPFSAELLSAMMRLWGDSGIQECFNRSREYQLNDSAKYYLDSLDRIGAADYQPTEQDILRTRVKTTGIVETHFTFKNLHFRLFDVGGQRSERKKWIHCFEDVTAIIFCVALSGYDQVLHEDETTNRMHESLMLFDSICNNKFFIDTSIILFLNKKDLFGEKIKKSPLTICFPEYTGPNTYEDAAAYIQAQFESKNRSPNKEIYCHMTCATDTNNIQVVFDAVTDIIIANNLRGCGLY
RGS4-Gao reg = modulates binding of RGS4 to human Galphao; P09471; Multiplexed bead flow cytometry; actives lie on both sides; binding response (% of control), % at 10 µM; 220,000 tested, 0.33% active; AID 1415; in the data active = binding response below about 49% or above about 150%; inactive = in between;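 note: fluorescent Galphao activated with aluminum fluoride binding bead-coupled RGS4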
RGS16-Gao HTS = modulates binding between human RGS16 and Galphao | AID 1441 | O15492+P09471 | 220,000 tested, 0.38% active | binding response (% of control), % at 10 µM | bead-based flow cytometry RGS16-Galphao binding, fluorescence; actives lie on both sides;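 note: Galphao activated by GDP with aluminum fluoride before binding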
Target sequence (O15492 whole entry, looked up): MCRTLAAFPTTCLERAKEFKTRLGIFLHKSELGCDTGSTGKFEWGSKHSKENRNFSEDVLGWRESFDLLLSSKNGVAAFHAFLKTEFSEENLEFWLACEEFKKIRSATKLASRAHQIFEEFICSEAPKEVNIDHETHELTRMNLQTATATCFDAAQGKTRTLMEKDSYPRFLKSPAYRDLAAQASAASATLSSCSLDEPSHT
Target sequence (P09471 whole entry, looked up): as the sequence (P09471 whole entry, looked up) above
Avidin bead fluor = compound fluoresces at 488/530 nm on avidin beads. compound fluorescence 488/530 nm, flow cytometry; active compounds read high. fluorescence (KMESF) at 10 µM. 220,000 tested, 0.38% active. AID 1775; in the data active = fluorescence above about 47
RGS7-Gao reg = regulators of human RGS7-Galphao interaction. P09471. Multiplexed bead flow cytometry, RGS7-Galphao binding; actives lie on both sides. binding response (% of control), % at 10 µM. 220,000 tested, 0.35% active; in the data active = binding response below about 49% or above about 150%; inconclusive = no clear call, values can overlap the other calls; inactive = in between;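 note: fluorescent Galphao held in activated GDP-AlF4 state binding bead-coupled RGS7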
GSH bead fluor = compound fluoresces at 488/530 nm on GSH beads | fluorescence (KMESF) at 10 µM | 190,000 tested, 0.25% active | AID 1776 | GSH beads flow cytometry, compound fluorescence 488/530 nm; active compounds read high; in the data active = fluorescence above about 89;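 note: glutathione beads carrying GST-tagged Bcl family fusion proteins plus one bare bead set; values are compound well signal with DMSO vehicle wells as background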
RGS-Gao = modulates binding between human RGS4 and Galphao. RGS4–Galpha-o binding response, % at 10 µM. 1,600 tested, 99% active. shares compounds with RGS16-Gao HTS. AID 1504. multiplexed bead flow cytometry, RGS–Galpha-o binding;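 note: fluorescently labeled Galpha-o bound to GDP with aluminium fluoride binding biotinylated RGS beads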
Avidin counter = interferes with biotinylated probe binding to avidin beads; AID 1783; streptavidin beads, fluorescein-biotin binding, flow cytometry; inhibition, % at 10 µM; 1,700 tested, under 10 active; shares compounds with RGS16-Gao HTS;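 active = inhibition above 50%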;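 note: median green fluorescence of gated singlet beads compared with DMSO control wells; 0% = DMSO wells and 100% = complete loss of bead fluorescence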
RGS8-Gao single = confirmation of regulators of human RGS8-Galphao interaction | shares compounds with RGS16-Gao HTS | binding response (% of control), % at 10 µM | 1,700 tested, 3% active | bead-based flow cytometry RGS8-Galphao binding, fluorescence; actives lie on both sides; in the data active = binding response below about 72% or above about 130%; inactive = in between;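 note: Galphao activated as GDP AlF4 complex before binding bead RGS8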
RGS7-Gao confirm = RGS7-Galphao interaction regulation, single point confirmation; shares compounds with RGS16-Gao HTS; bead-based flow cytometry RGS7-Galphao binding; actives lie on both sides; response (percent of control binding), % at 10 µM; 1,700 tested, 7.8% active; AID 1837; in the data active = response below about 75% or above about 130%; inactive = in between;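 note: fluorescent Galphao activated with GDP and aluminum fluoride binding bead-coupled RGS7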
RGS16-Gao single = confirmation of regulators of human RGS16-Galphao interaction | shares compounds with RGS16-Gao HTS | response (% of control binding), % at 10 µM | 1,700 tested, 4% active | bead-based flow cytometry, RGS16-Galphao binding; actives lie on both sides; in the data active = response below about 74% or above about 130%; inactive = in between;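 note: Galphao activated as the GDP aluminium fluoride complex binding bead-coupled RGS16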
RGS4-Gao single = RGS4-Galphao interaction regulation, single point confirmation | shares compounds with RGS16-Gao HTS | RGS4-Galphao binding, multiplexed bead flow cytometry; actives lie on both sides | binding response (% of control), % at 10 µM | 1,700 tested, 4% active; in the data active = binding response below about 74% or above about 130%; inactive = in between
RGS19-Gao conf = RGS19-Galphao interaction regulation, single point confirmation; 1,700 tested, 5% active; shares compounds with RGS16-Gao HTS; response (percent of control binding), % at 10 µM; bead-based flow cytometry RGS19-Galphao binding; actives lie on both sides; in the data active = response below about 50% or above about 160%; inactive = in between;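 note: 100% = no compound control and 0% = blank background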
* = called active by the depositor; i = inactive; ? = inconclusive; . = no result given; + = active, no number; [ ] = remark or other dose. Unless noted, the rule behind the calls is not given here.

SMILES	RGS8-Gao reg	RGS4-Gao reg	RGS16-Gao HTS	Avidin bead fluor	RGS7-Gao reg	GSH bead fluor	RGS-Gao	Avidin counter	RGS8-Gao single	RGS7-Gao confirm	RGS16-Gao single	RGS4-Gao single	RGS19-Gao conf
COCCCC1CCN(Cc2nc(-c3ccccc3)no2)CC1	100	99	101	12	101	14	.	.	.	.	.	.	.
COC(=O)c1cc(NC(=O)CSC2=NCCS2)cc(C(=O)OC)c1	88	89	85	9	88	14	.	.	.	.	.	.	.
CCc1cccc(CC)c1NC(=O)COC(=O)c1cccc(S(=O)(=O)N2CCc3ccccc3C2)c1	101	101	102	3	98	17	.	.	.	.	.	.	.
CCNC(=O)COC(=O)Cc1ccc(Cl)cc1Cl	96	94	95	9	96	16	.	.	.	.	.	.	.
Cc1ccc(S(=O)(=O)CCSc2cccc(C(=O)Nc3ccccc3C(=O)O)c2)cc1	100	102	102	19	101	14	.	.	.	.	.	.	.
C/C(CC(=O)Nc1ccc2c(c1)OCO2)=N\NC(=O)C(c1ccccc1)c1ccccc1	67	87	15*	1	86	13	87*	0	107	104	108	102	108
Cc1nnc(NC(=O)c2ccc(C)c(S(=O)(=O)N3CCOCC3)c2)s1	102	101	99	6	100	46	.	.	.	.	.	.	.
CCOC(=O)NC(=O)c1cn(C(CC)CO)c(=O)[nH]c1=O (stereo unspecified)	103	99	103	3	101	12	.	.	.	.	.	.	.
COC(OC)c1ccnc(-c2ccc(OC(=O)c3cccs3)cc2)n1	15*	23*	13*	0	?	11	.	1	103	102	103	104	98
COCCN(C(=S)Nc1c(C)cc(C)cc1C)C(C)c1cccs1 (stereo unspecified)	99	103	103	8	105	11	.	.	.	.	.	.	.
C(=N\Nc1ccc2ccccc2n1)/c1ccc2c(c1)OCCO2	140*[activator]	111	249	10	111	13	111*	0	101	102	101	99	104
CCOC(=O)c1sc(NC(=O)Nc2ccc(F)cc2)nc1C	73	91	25*	9	91	4	91*	1	99	105	102	105	103
Cc1[nH]c2ccccc2c1C(c1ccncc1)N1CCN(c2ccccc2F)CC1 (stereo unspecified)	93	119	101	92*	160*[activator]	10	119*	1	101	101	101	101	100
CCC(=O)NC1OC(CO)C(O)C(O)C1O (stereo unspecified)	100	98	93	10	96	19	.	.	.	.	.	.	.
CC1CC(OCC(O)C[N+]2(C)CCOCC2)CC(C)(C)C1 (stereo unspecified)	30*	22*	17*	5	21*	14	.	0	108	106	109	105	109
COc1ccc(NC(=O)CC(=O)Nc2ccc(OC)cc2OC)c(OC)c1	99	114	110	79*	174*[activator]	31	114*	-1	100	101	99	100	103
O=C1CC(NNc2nc3ccccc3s2)C(=O)N1c1ccccc1 (stereo unspecified)	101	98	100	24	96	28	.	.	.	.	.	.	.
O=C(Oc1ccc(Br)cc1)c1cncc(Br)c1	110	171*[activator]	170	89*	159*[activator]	36	.	0	103	112	105	106	102
COc1c(Br)cc(C(N)=O)cc1OCc1ccccc1	69	77	-1.3*	6	77	10	77*	1	101	99	102	101	103
CCOc1cccc2cc(C(C)=O)oc12	11*	11*	5.6*	.	10*	14	.	1	101	102	102	101	113
Cc1ccc(N2C(=O)CC(NNc3nc4ccccc4s3)C2=O)cc1 (stereo unspecified)	34*	19*	i	-1	33*	13	.	0	103	98	99	97	83
Cc1ccnc2nc(C(=O)OCCOc3ccc(Cl)cc3)nn12	104	103	110	26	102	23	.	.	.	.	.	.	.
CCCOc1ccc(C(=O)NCC(c2cccs2)N(C)C)cc1OC (stereo unspecified)	103	103	100	17	104	9	.	.	.	.	.	.	.
CCNc1sc(S(C)(=O)=O)nc1S(=O)(=O)c1ccc(Cl)cc1	98	97	101	6	99	17	.	.	.	.	.	.	.
CNc1nc(C23CC4CC(CC(C4)C2)C3)cs1	101	103	105	6	101	18	.	.	.	.	.	.	.
SMILES	RGS8-Gao reg	RGS4-Gao reg	RGS16-Gao HTS	Avidin bead fluor	RGS7-Gao reg	GSH bead fluor	RGS-Gao	Avidin counter	RGS8-Gao single	RGS7-Gao confirm	RGS16-Gao single	RGS4-Gao single	RGS19-Gao conf
COc1ccnc(N=CNOCc2cccc(C(F)(F)F)c2)c1C#N	99	101	97	8	103	10	.	.	.	.	.	.	.
CCOCC(=O)Nc1cc(C(=O)OC)cc(C(=O)OC)c1	128	110	203*[activator]	2	104	6	110*	0	107	102	111	102	108
COc1ccc(OC(=O)Nc2ccc([N+](=O)[O-])cc2OC)cc1	48*	39*	34	1	?	.	.	0	104	106	106	107	108
CCOC(=O)c1ccccc1NC(=O)Cn1cnc2c(nnn2-c2ccc(C)cc2)c1=O	100	101	99	7	100	18	.	.	.	.	.	.	.
O=C(N/N=C/c1cc2c3c(c1O)CCCN3CCC2)c1ccccc1O	43*	25*	-13	1	15*	9	.	-4	89	84	85	86	104
Cc1cccc(-n2c(=S)[nH]c3nc4c(cc3c2=O)COC(C)(C)C4)c1	90	80	84	4	?	.	.	.	.	.	.	.	.
COCCn1c(C)cc(C(=O)COC(=O)c2ccc3ncsc3c2)c1C	47*	-46*	-53*	5	15*	10	.	1	94	98	85	81	128

Screening results (PubChem)
